# DAX1 inh-1 = DAX1 (NR0B1) inhibition, primary screen; 370,000 compounds, 1.1% hits; AID 652010; HEK293T StAR-luciferase reporter, SF-1/DAX-1 repression relief; inhibition, % at 6.8 µM;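 active = inhibition above the mean over all tested compounds plus 3 SD, cut at about 3.6% in these data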;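 note: 0% = DAX-1 cells with DMSO and 100% = cells lacking DAX-1 with DMSO; higher inhibition means more luminescence from relief of DAX-1 repression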
# ssDAF-12 act = activates DAF-12 receptor from parasite S. stercoralis. HEK293 ssDAF-12/GRIP1 lit1-tk-luc reporter, luminescence; % of 3 µM dafachronic acid response. activation, % at 6.8 µM. 370,000 compounds, 1% hits. AID 652126;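 active = activation above the mean over all tested compounds plus 3 SD, cut at about 0.9% in these data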;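 note: 0% = DMSO-only wells and 100% = 3 µM delta7-dafachronic acid wells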
# hgDAF-12 ag = agonists of H. glycines DAF-12 nuclear receptor; HEK293 GAL4-hgDAF12 UAS-luciferase reporter, agonist luminescence; normalized to butyrate control; 370,000 compounds, 1.8% hits; activation, % at 6.8 µM;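 active = activation above a cutoff set at the mean of all screened compounds plus 3 SD, cut at about 10% in these data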;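 note: 0% = DMSO wells and 100% = sodium butyrate wells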
# DAX1 inh-2 = NR0B1 (DAX1) inhibition | 340,000 compounds, 0.99% hits | inhibition, % at 6.75 µM | HEK293 Gal4-DAX1 luciferase reporter, luminescence | P51843;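 active = inhibition above the mean over all tested compounds plus 3 SD, cut at about 4.2% in these data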;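 note: 0% = DAX1-transfected cells with DMSO and 100% = empty-vector control cells with DMSO; inhibition shows as a rise in luminescence from relieved DAX1 repression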
# Target sequence (P51843 207-470 limits assumed): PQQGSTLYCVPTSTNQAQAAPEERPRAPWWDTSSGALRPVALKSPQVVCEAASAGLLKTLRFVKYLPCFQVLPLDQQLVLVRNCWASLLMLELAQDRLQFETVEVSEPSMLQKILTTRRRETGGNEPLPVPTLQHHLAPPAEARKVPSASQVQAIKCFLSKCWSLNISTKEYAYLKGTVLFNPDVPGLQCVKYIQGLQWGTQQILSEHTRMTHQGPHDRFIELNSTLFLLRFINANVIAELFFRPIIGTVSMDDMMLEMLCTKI
# hcDAF12 agonist = activators of H. contortus DAF-12 nuclear receptor; 370,000 compounds, 1.4% hits; activation, % at 6.8 µM; HEK293 hcDAF-12 lit1-tk-luc reporter, luminescence; 0% DMSO, 100% Δ7-dafachronic acid; AID 652067;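 active = activation above the mean of all tested compounds plus 3 SD, cut at about 5.5% in these data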;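 note: 100% = response to 3 µM Δ7-dafachronic acid high control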
# LXRb hcDAF ctr = LXR-beta agonism as hcDAF-12 counter-screen. 3,400 tested, under 10 active. activation, % at 6.8 µM. HEK293 Gal4-LXR tk-luc reporter, luminescence, 24 h; normalized: DMSO 0%, positive control 100%. shares compounds with hcDAF12 agonist. AID 743027;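 active = mean percent activation of the reporter above a cutoff set as the average over tested compounds plus their standard deviation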
# hcDAF12 ag = hcDAF-12 agonism, confirmation assay | activation, % at 6.8 µM | shares compounds with hcDAF12 agonist | 3,400 compounds, 61% hits | HEK293 hcDAF-12 lit1-tk-luc reporter, luminescence; % of Δ7-dafachronic acid response | AID 743032;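 active = mean activation across triplicate tests above the threshold derived from the earlier primary screen, cut at about 5.5% in these data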;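 note: 0% = DMSO only wells and 100% = 3 µM Δ7-dafachronic acid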
# hgDAF12 ag = confirmation of H. glycines DAF-12 agonists. AID 743050. 3,300 compounds, 80% hits. shares compounds with hgDAF-12 ag. HEK293 GAL4-hgDAF12 luciferase reporter, agonist mode; percent of butyrate response. activation, % at 6.8 µM;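 active = mean activation over triplicate wells above the hit cutoff derived from the earlier primary screen, cut at about 11% in these data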;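 note: 0% = DMSO low control and 100% = 2 mM sodium butyrate high control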
# LXR ag 2 = counter-screen for DAF-12 agonists: agonists of human LXR-beta; shares compounds with hgDAF-12 ag; HEK293 Gal4-LXR luciferase reporter, 24 h; activation, % at 6.8 µM; 3,300 tested, under 10 active;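 active = mean activation of the triplicate above a set limit carried over from the primary screen, none filed active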
# An asterisk follows results filed as active; . = no result shown. This is a sample that favours compounds with a hit; in the whole collection about 4.1% have one here.
SMILES,DAX1 inh-1,ssDAF-12 act,hgDAF-12 ag,DAX1 inh-2,hcDAF12 agonist,LXRb hcDAF ctr,hcDAF12 ag,others
O=Cc1c(C(=O)O)n(Cc2ccccc2F)c2ccccc12,0,0,0,1,7.9*,0,5,
COc1ccc(Cl)cc1N=Cc1c(O)n(C)c(=O)n(C)c1=O,0,-1,4,0,-3,.,.,
OC(CN1CCCCC1)c1c[nH]c2ccccc12 (stereo not given),0,0,0,2,8.0*,0,4,
CC(NC(=O)OCc1ccccc1)[P+](=O)O (stereo not given),0,0,-2,.,-2,.,.,
O=C(NC1CN2CCC1CC2)c1ccc(Cl)cc1 (stereo not given),-1,-1,2,.,0,.,.,
CN(C)C(Cc1ccccc1)C(=O)c1c[nH]c2ccccc12 (stereo not given),1,0,2,-1,6.8*,0,2,
COc1ccc(C(C)=O)cc1CC(C(=O)c1ccc(Br)cc1)N(C)C (stereo not given),0,-1,14*,0,0,.,.,hgDAF12 ag=0;LXR ag 2=0
N#Cc1c(Br)n(C2OC(CO)C(O)C2O)c2ncnc(N)c12 (stereo not given),0,-1,18*,7.6*,1,.,.,hgDAF12 ag=10;LXR ag 2=1
CN(C)C1C(=O)C(C(N)=O)=C(O)C2(O)C(=O)C3=C(O)c4c(O)cccc4C(C)(O)C3C(O)C12 (stereo not given),0,-1,1,0,0,.,.,
O=C(O)CCl,1,-2,-1,.,-1,.,.,
CN(C)c1ccc2c(c1)N=C(c1ccco1)OP2(=S)N1CCOCC1 (stereo not given),1,1.9*,4,0,7.6*,0,2,
COc1ccccc1N1CCN(Cc2ccccc2)CC1,0,-2,1,0,0,.,.,
Cc1cccc(N=Nc2ccc(N(C)C)cc2)c1,3,1.0*,13*,1,8.7*,2,5,
CCCCn1c(=O)c(C(=O)Nc2ccccc2)c(O)c2ccccc21,0,0,2,1,7.1*,0,7.6*,
COc1ccc(P2(=O)Nc3ccccc3N2)cc1,2,1.4*,6,0,8.0*,1,5,
Nc1ccc(-c2ccccc2)cc1,3,0,7,0,1,.,.,
Nc1c2c(nc3sc4c(c13)CCCC4)CCCCC2,2,0,14*,3,3,.,.,hgDAF12 ag=18*;LXR ag 2=1
COc1ccc(OC(=O)N(C)C[C@H]2OCc3cnnn3CCCC(=O)N([C@@H](C)CO)C[C@@H]2C)cc1,0,0,1,.,-1,.,.,
Clc1ccccc1Nc1ncnc(-n2cccc2)n1,2,1,13*,3,11*,1,9.2*,
O=C(O)c1cc(S(=O)(=O)N2CC3CC(C2)c2cccc(=O)n2C3)ccc1F (stereo not given),1,-2,2,.,-1,.,.,
CCn1c(O)c(C=Nc2cc(Cl)ccc2Cl)c(=O)n(CC)c1=O,0,0,3,0,6.8*,0,1,
COc1cccc(-c2ccc3c(c2)C2c4cnnn4-c4ccccc4C(=O)N2CC3)c1 (stereo not given),1,-1,2,.,-2,.,.,

# Source: PubChem
